The record followed here is PubChem BioAssay (NCI).

Some test systems named below: NCI-H23 lung; NCI-H226 lung; NCI-H322M lung; HOP-62 NSCLC; NCI-H460 lung; HOP-92 NSCLC; NCI-H522 lung; A549/ATCC NSCLC; 786-0 renal; COLO 205 colon.
Common to all, as to experiment: NCI-60 one-dose screen, 48 h (100 = growth as untreated, 0 = no growth, -100 = all killed)
Common to all, as to details: 10 µM

The panel holds about 83,000 compounds, 20% with a hit somewhere; the sample as a whole holds those more often.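 Step 1: grow cells in 96-well plates. Step 2: add test compound at a single concentration. Step 3: incubate 48 h. Step 4: record percent growth.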 A number with no mark means an inactive call. Active and inactive are the calls of the source. How the source made its calls: active means growth percent below 10; inactive means the rest.

In the case of `O=C(Nc1nc2ccc([N+](=O)[O-])cc2s1)Nc1cc(Cl)ccc1I`, the growth was -53.2% (active) in the experiment on NCI-H23 lung; -50.9% (active) in the experiment with NCI-H226 lung; -9.64% (active) in the experiment on NCI-H322M lung; -44% (active) in the experiment with HOP-62 NSCLC; -2.31% (active) in the experiment on NCI-H460 lung; -32.5% (active) in the experiment with HOP-92 NSCLC. The growth in the experiment on NCI-H522 lung was -52.8% (active); in the experiment on A549/ATCC NSCLC, -9.31% (active); with 786-0 renal, -49.4% (active); in the experiment with COLO 205 colon, -98.1% (active).
With `CC(=O)Nc1ccc(-c2cn(-c3cccc(C(=O)Nc4ccc(F)c(C(F)(F)F)c4)c3)nn2)cn1`, the growth with NCI-H23 lung was 23.6%; in the experiment with NCI-H226 lung, 26.4%; in the experiment on NCI-H322M lung it was 54.3%; in the experiment with HOP-62 NSCLC, 87.7%; with NCI-H460 lung, -47.1% (active); in the experiment with HOP-92 NSCLC, 65.6%. For the same molecule, the growth with NCI-H522 lung is 62.3%; in the experiment with A549/ATCC NSCLC, 54.3%; in the experiment on 786-0 renal, 79.9%; with COLO 205 colon, 46%.
As for `CN1CCc2c(sc3ncnc(N/N=C/c4ccc5ccccc5c4)c23)C1`, the growth in the experiment with NCI-H23 lung is 66.1%; with NCI-H226 lung it was 86.1%; in the experiment on NCI-H322M lung it was 97%; with HOP-62 NSCLC, 82%; in the experiment on NCI-H460 lung, 0.259% (active); in the experiment on HOP-92 NSCLC it was 89.2%. Further, the growth is 83.9% in the experiment with NCI-H522 lung, 42.7% in the experiment with A549/ATCC NSCLC, 51% with 786-0 renal and 36.3% in the experiment with COLO 205 colon.
With `COc1cc(NC(=O)c2cc(-c3ccc(F)cc3F)ccc2O)cc(OC)c1OC`, the growth in the experiment on NCI-H23 lung was 26.2%; with NCI-H226 lung, 50.9%; with NCI-H322M lung, 38.4%; in the experiment on HOP-62 NSCLC, 24%; in the experiment on NCI-H460 lung it was 22.5%; in the experiment with HOP-92 NSCLC, -11.8% (active). The growth in the experiment on NCI-H522 lung was 7.09% (active); in the experiment with A549/ATCC NSCLC, 37.1%; with 786-0 renal, 54%; with COLO 205 colon it was 116%.
As to `COc1cc(-c2nc3cc(Cl)c(Cl)cc3[nH]2)ccc1OCc1nnc(-c2ccc(Br)cc2)o1`, the growth is 24% in the experiment on NCI-H23 lung; -46.8% (active) in the experiment with NCI-H226 lung; 38.8% in the experiment on NCI-H322M lung; -28.1% (active) with HOP-62 NSCLC; 22.9% in the experiment with NCI-H460 lung; -39.6% (active) in the experiment on HOP-92 NSCLC. The growth in the experiment on NCI-H522 lung is 8.01% (active); in the experiment with A549/ATCC NSCLC, 19.5%; with 786-0 renal, -31% (active); in the experiment with COLO 205 colon, 51.4%.
For the molecule `O=C(CNc1nc(-c2ccccc2)cs1)Nc1ccc([N+](=O)[O-])cc1Cl`, the growth in the experiment with NCI-H23 lung is 0.556% (active); with NCI-H226 lung, 31.5%; with NCI-H322M lung it was 60.3%; in the experiment with HOP-62 NSCLC, 42.4%; with NCI-H460 lung, 51.6%; with HOP-92 NSCLC, 29%. The growth in the experiment on NCI-H522 lung is -19.1% (active); with A549/ATCC NSCLC it was 44.1%; in the experiment with 786-0 renal, 38.1%; in the experiment on COLO 205 colon it was 60.7%.
Regarding `CN1C(=O)N(C)C2SC(N/N=C/c3ccccc3)=NC21` (stereo not given), the growth in the experiment with NCI-H23 lung is 79.5%; in the experiment on NCI-H226 lung it was 98.1%; with NCI-H322M lung, 98.3%; with HOP-62 NSCLC, 76.9%; with NCI-H460 lung, 68.9%; in the experiment on HOP-92 NSCLC it was 111%. Moreover, the growth is 60.4% in the experiment with NCI-H522 lung, 72.4% in the experiment on A549/ATCC NSCLC, 82.3% in the experiment on 786-0 renal and 92.5% in the experiment with COLO 205 colon.
As to `Cc1nc(Nc2nc(C)c3ccc(OCCN4CCOCC4)cc3n2)[nH]c(=O)c1C`, the growth is -66.6% (active) with NCI-H23 lung; -47.2% (active) in the experiment on NCI-H226 lung; -10.8% (active) in the experiment on NCI-H322M lung; -34.5% (active) with HOP-62 NSCLC; 2.14% (active) in the experiment on NCI-H460 lung; 3.9% (active) with HOP-92 NSCLC. Also, the growth is -52.3% (active) in the experiment on NCI-H522 lung, 6.61% (active) in the experiment on A549/ATCC NSCLC, -25.1% (active) with 786-0 renal and 0.287% (active) in the experiment with COLO 205 colon.
With `NS(=O)(=O)c1ccc(N=Nc2c(O)n(CC(=O)Nc3ccccc3Br)c3ccccc23)cc1`, the growth is 40% in the experiment on NCI-H23 lung; 14.4% with NCI-H226 lung; 50.3% with NCI-H322M lung; 37.6% with HOP-62 NSCLC; 26.4% with NCI-H460 lung; 38.7% in the experiment with HOP-92 NSCLC. In addition, the growth with NCI-H522 lung was 32.6%; in the experiment with A549/ATCC NSCLC, 19.8%; in the experiment with 786-0 renal, 20.1%; with COLO 205 colon, 5.92% (active).
Consider `CCOC(=O)CNC(=O)CN(Cc1ccccc1)C(=O)[C@@]1(C)CCC[C@]2(C)[C@H]3C[C@H]4C(C(C)C)=C[C@]3(CC[C@H]21)[C@@H]1C(=O)OC(=O)[C@@H]14`, for which the growth in the experiment with NCI-H23 lung is 46.6%; in the experiment with NCI-H226 lung it was 71.3%; in the experiment on NCI-H322M lung, 106%; with HOP-62 NSCLC, 82.8%; in the experiment on NCI-H460 lung, 61.1%; with HOP-92 NSCLC, 74.6%. Also, the growth with NCI-H522 lung is 35.6%; with A549/ATCC NSCLC it was 53.9%; in the experiment on 786-0 renal, 84.7%; in the experiment with COLO 205 colon, 103%.
Consider `CN(C)CCNC(=O)OCCCCOc1cc(O)c2c(=O)cc(-c3ccccc3)oc2c1`, for which the growth in the experiment on NCI-H23 lung is -2.08% (active); in the experiment on NCI-H226 lung, 12.1%; in the experiment with NCI-H322M lung, -31.2% (active); in the experiment on HOP-62 NSCLC it was 2.14% (active); in the experiment on NCI-H460 lung it was -33.9% (active); with HOP-92 NSCLC, -42.6% (active). Further, the growth in the experiment on NCI-H522 lung is -77% (active); in the experiment with A549/ATCC NSCLC, 4.88% (active); in the experiment on 786-0 renal, -34.5% (active); in the experiment on COLO 205 colon, -46.4% (active).
With `CC(C)(C)c1ccc(NCc2cn(-c3ccc(C(=O)O)cc3)nc2-c2ccc(C#N)cc2)cc1`, the growth with NCI-H23 lung was 8.82% (active); in the experiment on NCI-H226 lung, 31.6%; in the experiment with NCI-H322M lung, 41%; with HOP-62 NSCLC it was 36.2%; in the experiment with NCI-H460 lung, 11.6%; in the experiment with HOP-92 NSCLC it was -3.79% (active). Moreover, the growth with NCI-H522 lung was 57.1%; in the experiment with A549/ATCC NSCLC it was 24.3%; with 786-0 renal it was 22.8%; in the experiment with COLO 205 colon it was 34.8%.
For the molecule `Cc1ccc(NC(=O)c2ccc(-n3c(=O)[nH]c4ccccc4c3=O)cc2)cc1`, the growth in the experiment on NCI-H23 lung is 88.2%; with NCI-H226 lung, 61%; in the experiment with NCI-H322M lung, 99.9%; in the experiment with HOP-62 NSCLC it was 82%; with NCI-H460 lung it was 86.3%; in the experiment with HOP-92 NSCLC it was 36.5%. Moreover, the growth in the experiment with NCI-H522 lung was 13.8%; with A549/ATCC NSCLC, 113%; in the experiment on 786-0 renal it was 36.7%; with COLO 205 colon it was 109%.
